# Screens as filed in PubChem BioAssay.
# Hits are enriched below; roughly 7.3% of the tested compounds scored in any of these assays.
# SMN2 splice up – SMN2 splice variant enhancement | AID 1458 | Potency, µM (series often up to 46.1 µM), for inactives: at the top dose activity change, positive = activation, hits mostly activators | HEK293 SMN2-luciferase splicing reporter, luminescence, 30-36 h | 2.8% of 210,000 active; note: % of control where 0% means no effect; nearly all actives have a fitted effect of over 55% in size
#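 HEK293 cells carry an SMN2 minigene-luciferase reporter in which exon 7 inclusion puts luciferase in frame. Cells were seeded at 2000 cells/well, attached for 10-12 hours, then exposed to compounds for 30-36 hours at 37C before ONE-Glo luminescence.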
# ELG1 genotox – genotoxicity induction in ELG1-luciferase HEK293T cells; HEK293T ELG1-luciferase reporter, luminescence, 16 h; Potency, µM (doses to about 46 µM), inactives show top-dose activity change, positive = activation, actives largely listed as activators; 1.3% of 330,000 active; AID 504466; note: % of control where 0% means no effect; nearly all actives have a fitted effect of over 60% in size
#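 HEK293T cells expressing luciferase-tagged ELG1 were exposed to compound or DMSO vehicle for 16 hr at 37 °C and 5% CO2. Luciferase activity was then measured with ONE-Glo after 30 min at room temperature.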
# NPC1 prom act – activates the NPC1 promoter | Potency, µM (highest dose often 9.22 µM), without a hit: top-dose activation, most hits filed as activators | AID 485313 | Huh7 NPC1 promoter luciferase reporter, 24 h | 2.4% of 320,000 active; note: % of control where 0% means no effect; nearly all actives have a fitted effect of over 60% in size
#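 Compounds in DMSO were transferred onto Huh7 NPC1-luciferase reporter cells pre-incubated 2 h; after 24 h at 37 °C, Amplite reagent was dispensed and luminescence recorded 10 min later.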
# Rab9 promoter act – Rab9 promoter activation. Huh7 Rab9 promoter-luciferase reporter, luminescence, 24 h. Potency, µM (doses to about 9.22 µM), for the others: top-dose activation, negative = inhibition, hits mostly activators. 2.8% of 320,000 active; note: % of control where 0% means no effect; nearly all actives have a fitted effect of over 60% in size
#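 Luminescence from Amplite-detected luciferase (10 minutes, ambient) reports Rab9 promoter activation. Before that, stable Rab9-luciferase Huh7 cells (1500/well, reduced-serum OP-MEM I plus 10% FBS) were exposed to compound for 24 hours at 37C.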
# p53 reactivator – mutant p53 re-activation in reporter cells; H1299 p53-A138V BP100-luciferase reporter, luminescence, 24 h; Potency, µM (highest dose often 92.2 µM), inactives show top-dose activity change, positive = activation, actives largely listed as activators; 0.063% of 320,000 active; note: % of control where 0% means no effect; nearly all actives have a fitted effect of over 45% in size
#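 p53-null H1299 cells stably carrying temperature-sensitive p53-A138V and a BP100-luciferase reporter were pinned with compounds (4-point, 1:5 series) and held 24 hrs at 37 deg C. Luminescence was read 10 min after detection reagent.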
# FLuc counter – firefly luciferase modulation, counter-screen for miR-21 project; P08659; purified FLuc, Km substrates, luminescence inhibition; Potency, µM (titrated, usually from 57.5 µM), inactives show top-dose activity change, negative = inhibition, hits mostly inhibitors; 6.9% of 360,000 active;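 note: plate controls were vehicle for no effect and reference inhibitor for full effect; nearly all actives have a fitted effect of over 55% in size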
# Target sequence (P08659 whole entry, looked up): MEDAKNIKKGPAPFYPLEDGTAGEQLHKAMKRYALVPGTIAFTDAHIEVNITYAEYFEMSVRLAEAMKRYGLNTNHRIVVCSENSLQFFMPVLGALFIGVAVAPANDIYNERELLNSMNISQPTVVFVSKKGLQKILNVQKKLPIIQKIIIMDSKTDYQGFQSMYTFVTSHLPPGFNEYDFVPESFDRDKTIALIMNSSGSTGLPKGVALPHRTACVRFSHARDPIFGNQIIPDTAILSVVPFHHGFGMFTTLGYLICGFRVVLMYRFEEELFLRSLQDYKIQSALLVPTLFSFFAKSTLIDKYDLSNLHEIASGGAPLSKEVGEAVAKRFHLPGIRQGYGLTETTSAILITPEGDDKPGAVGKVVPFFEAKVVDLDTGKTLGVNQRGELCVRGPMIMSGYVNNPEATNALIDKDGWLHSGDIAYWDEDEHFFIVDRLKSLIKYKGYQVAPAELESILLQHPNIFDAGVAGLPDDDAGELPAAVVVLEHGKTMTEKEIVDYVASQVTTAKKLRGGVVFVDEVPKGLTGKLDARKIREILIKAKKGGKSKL
#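 Purified P. pyralis luciferase, 10 nM final, with Km-level 10 uM D-luciferin and 10 uM ATP in 50 mM Tris acetate pH 7.5, 10 mM Mg acetate, 0.01% Tween-20, 0.05% BSA; 6-point qHTS titration about 60 µM downward; luminescence read.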
# Active calls of the source: *; ? = inconclusive; / = no result shown; [ ] = dose if it differs, or a comment. Calls come from the whole dose curve; as a rule, active = well fitted curve in the direction sought with a large enough effect; inconclusive = small, poorly fitted or top-dose-only effect, or another doubt; inactive = no such curve, though single readings can be large; an effect the other way counts as inactive or inconclusive. Potency is the fitted concentration of half-maximal effect.
SMILES,SMN2 splice up,ELG1 genotox,NPC1 prom act,Rab9 promoter act,p53 reactivator,FLuc counter
Cc1ccc(C)c(/C=N/Nc2nc3ccccc3c(=O)n2O)c1,/,4%,6%,2%,11%,13µM*
O=C(c1cc2c(s1)CCCCC2)N1CCN(c2ncccn2)CC1,2%,2%,8%,10%,13%,-2%[2.3 µM]
N=C(N)SCCCN,-9%[9.22 µM],/,/,/,/,/
Cc1cccc(-n2cc(CN(C)Cc3nccn3C)c(-c3cccc(F)c3)n2)c1,/,-5%,-3%,-4%,0%,?
COc1ccc(/C=C/C(=O)c2ccc(O)cc2)cc1,/,?,11%,?,?,3.4µM*
CC[N+](CC)(CC)CC[C@](O)(c1ccccc1)C1CCCCC1,0%[20.6 µM],/,/,/,/,/
O=C(Nc1ccccn1)c1cc2ccccc2cc1O,/,2.3µM*,3.5µM*,4µM*,?,2.4µM*
Cc1cc2c(cc1NS(=O)(=O)c1cccc(C#N)c1)n(C)c(=O)c(=O)n2C,/,/,/,/,/,3%
CCCN(CCC)C(=O)Cn1c(=O)n(-c2ccc(CC)cc2)c(=O)c2c3c(sc21)CCC3,2%,/,/,/,/,-9%
CC(C)(C)Nc1nc(Cl)nc(Nc2ccccc2)n1,/,?,?,?,?,7.6µM*
NC(N)=NCCCC(NC(=O)c1ccccc1)C(=O)Nc1ccc2ccccc2c1 (stereo unspecified),/,-4%,1%,-3%,-1%,1%
COC(=O)c1sccc1S(=O)(=O)N1CCN(c2ccccc2)CC1,/,/,/,/,/,0%
CCOc1ccc(-c2ccc(SC)nn2)cc1,0.79µM*,?,0.63µM*,0.32µM*,-3%,0.48µM*
O=C(O)c1ccc2nc(-c3ccccc3)sc2c1,0.1µM*,?,-27%,-28%,9%,2.4µM*
CC(C)(C)C(=O)NC(=S)NCCc1ccccc1,14%,12%,?,?,15%,17µM*
Cc1ccccc1C(=O)Nc1cccc(-c2cn3ccccc3n2)c1,-4%,-18%,0%,1%,17%,6.7µM*
CCc1cc(Cn2nc(-c3ccccc3)cc2C(=O)NCC2CC2)on1,/,-3%,-4%,-4%,-1%,-1%
COC(=O)c1ccc(N/C(C)=C/C(=O)c2ccc(C)o2)cc1,20%,18%,0%,1%,3%,12µM*
COCCn1c(C)cc(/C=C2\NC(=S)N(C)C2=O)c1C,11µM*,?,14%,0%,?,?
Cc1cccc(N2CCN(C(=O)CN3C(=O)C4CC=CCC4C3=O)CC2)c1C (stereo unspecified),1%,10%,?,3.2µM*,11%,17µM*
Cc1cc(Cl)ccc1OCC(=O)Nc1cccnc1,/,?,5%,-6%,?,13µM*
CCSc1ccc(-c2ccco2)nn1,24%,10%,22%,21%,23%,?
COc1ccc(NC(=O)CSc2nnc(NC(=O)c3ccco3)s2)cc1OC,/,11%,4%,20%,15%,21µM*
O=C(NC1CCCCC1)c1n[nH]c2c1CCCCC2,/,?,?,0.089µM*,-15%,0.38µM*
CC1(C)CC(=O)C2(CC3=C(CC(C)(C)CC3=O)O2)C(=O)C1,4%,-6%,5%,-9%,-6%,-2%
Cc1ccc(-c2nc3ccccc3s2)cc1NC(=O)COc1ccccc1,4%,/,/,/,/,-1%
Cc1oc2ccc(OCc3ccccc3Cl)cc2c1C(=O)O,/,0%,-1%,-1%,-7%,0%
